From PubChem
DT40 TDP1 no CPT: qHTS for Inhibitors of human tyrosyl-DNA phosphodiesterase 1 (TDP1): qHTS in cells in absence of CPT; DT40 Tdp1-/- hTDP1 cells, no CPT, ATP luminescence, 48 h; Potency, µM (doses to about 46.2 µM), for the others: at the highest dose activity change, negative = growth inhibition, usual class: inhibitors; actives 15% (n = 420,000); further: potency means the concentration at half of the fitted maximal effect; on the % scale 0 is the no-effect control and ±100 the full control effect; nearly all actives have a fitted effect of over 55% in size
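Compound effects on proliferation are scored in DT40 Tdp1-/-;hTDP1 cells in the absence of CPT. ATP levels (CellTiter-Glo luminescence) are recorded after a ≥48 hr, 37 °C incubation.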
miR-21 reporter: qHTS Assay for Modulators of miRNAs and/orActivators of miR-21; Potency, µM (highest dose often 38.3 µM), inactives show top-dose activity change, positive = activation, most hits filed as activators; HeLa miR-21 FLuc reporter, luciferase, 48 h; 340,000 tested, under 10 active;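 further: % of control where 0% means no effect; miR-21 action dims this reporter so a rising signal means less miR-21 action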
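HeLa cells stably expressing CMV-driven firefly luciferase with a downstream miR-21 binding sequence, endogenously expressing miR-21, were treated with titrations (up to about 40uM final) for 48 hours at 37 degree Celsius. Luciferase luminescence was read after lysis.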
TDP1 inh: qHTS Assay for Inhibitors of Tyrosyl-DNA Phosphodiesterase (TDP1); recombinant TDP1, AlphaScreen DNA substrate cleavage; Potency, µM (doses to about 130 µM), inactives show top-dose activity change, negative = inhibition, hits mostly inhibitors; Tyrosyl-DNA phosphodiesterase 1 (Homo sapiens), Q9NUW8; AID 485290, 2010; actives 0.28% (n = 350,000); further: potency means the concentration at half of the fitted maximal effect; on the % scale 0 is the no-effect control and ±100 the full control effect; nearly all actives have a fitted effect of over 40% in size
Target sequence (Q9NUW8 whole entry, looked up): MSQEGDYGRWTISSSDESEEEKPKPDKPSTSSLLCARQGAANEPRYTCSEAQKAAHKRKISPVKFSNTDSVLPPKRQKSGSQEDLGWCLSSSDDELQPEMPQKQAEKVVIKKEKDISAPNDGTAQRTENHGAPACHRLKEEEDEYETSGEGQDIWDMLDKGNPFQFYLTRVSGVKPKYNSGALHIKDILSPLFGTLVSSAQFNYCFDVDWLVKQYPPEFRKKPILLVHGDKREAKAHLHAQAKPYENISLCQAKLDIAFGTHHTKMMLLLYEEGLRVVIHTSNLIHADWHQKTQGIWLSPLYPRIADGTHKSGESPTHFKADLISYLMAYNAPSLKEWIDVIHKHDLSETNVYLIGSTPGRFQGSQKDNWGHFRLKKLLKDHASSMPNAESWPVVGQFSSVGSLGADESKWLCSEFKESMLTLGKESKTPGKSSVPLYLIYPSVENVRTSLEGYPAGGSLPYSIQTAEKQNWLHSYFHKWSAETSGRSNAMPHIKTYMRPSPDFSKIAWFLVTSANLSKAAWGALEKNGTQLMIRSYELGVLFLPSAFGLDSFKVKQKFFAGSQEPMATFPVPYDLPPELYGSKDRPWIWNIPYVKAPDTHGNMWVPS
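Recombinant human Tdp1 (E. coli-expressed, 1 nM final) preincubated with compounds 15 min at room temperature, then 5'-biotin/3'-phosphotyrosine-FITC DNA substrate (15 nM final) added for 5 min. AlphaScreen beads (10 ug/ml final) added 10 min; cleavage lowers signal.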
TDP1 cell CPT: qHTS for Inhibitors of human tyrosyl-DNA phosphodiesterase 1 (TDP1): qHTS in cells in presence of CPT | chicken DT40 Tdp1-/-;hTDP1 cells + 20 nM CPT, ATP luminescence, 48 h | actives 12% (n = 420,000) | AID 686979, 2013 | Potency, µM (highest dose often 46.2 µM), for the others: at the highest dose activity change, negative = growth inhibition, hits mostly inhibitors; further: potency means the concentration at half of the fitted maximal effect; on the % scale 0 is the no-effect control and ±100 the full control effect; nearly all actives have a fitted effect of over 55% in size
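Chicken DT40 Tdp1-/- cells stably complemented with human TDP1 were seeded at 400 cells/well in medium containing 20 nM camptothecin, exposed to pin-transferred compounds, and grown at 37 °C for at least 48 hr. Viability was read as ATP luminescence.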
uPA surface inh: qHTS for Inhibitors of Cell Surface uPA Generation; cell surface uPA generation assay, qHTS; Potency, µM (titrated, usually from 38.3 µM), for inactives: top-dose activity change, negative = inhibition, actives largely listed as inhibitors; actives 0.31% (n = 330,000); AID 540303, 2011; active means well fitted inhibition curve with a large enough effect; inconclusive means small, poorly fitted or top-dose-only effect; inactive means no such curve, though single readings can be large or run the other way; tested in mouse RAW 264.7 cells; further: potency means the concentration at half of the fitted maximal effect; on the % scale 0 is the no-effect control and ±100 the full control effect; nearly all actives have a fitted effect of over 55% in size
Starred values were filed as active, the others as inactive; ? = inconclusive; · = not tested or not shown; [ ] = remark or other dose. Compounds with a hit are over-represented: about 16% of the library has one in this group of screens. Unless noted, the call rests on the fitted dose curve; in most records, active means well fitted curve in the direction sought with a large enough effect; inconclusive means small, poorly fitted or top-dose-only effect, or another doubt; inactive means no such curve, though single readings can be large; an effect the other way counts as inactive or inconclusive.

SMILES	DT40 TDP1 no CPT	miR-21 reporter	TDP1 inh	TDP1 cell CPT	uPA surface inh
Cc1ccc(/C=C2/NC(=O)N(Cc3ccccc3)C2=O)o1	23.1µM*	6.9%	5.3%	16.4µM*	-6.7%
CCOC(=O)c1c(C)c(-c2ccccc2)n(CC(=O)Nc2cccc(C)c2C)c1C	14.6µM*	-0.9%	0.0%	13µM*	·
O=C(NCCN1CCN(c2ccccc2)CC1)Nc1cccc(Br)c1	29.1µM*	5.3%	7.5%	?	-2.1%
CCOc1ccc(-c2nc(-c3cccnc3)no2)cc1	?	-56.9%	4.9%	-25.0%	-3.5%
N#CC1=C(N)Oc2cc(O)c(C=Nc3ccccc3)cc2C1c1ccccc1 (stereo not given)	?	?	2.7%	-17.9%	-0.4%
O=c1[nH]c2cc3ccccc3cc2nc1-c1nnnn1C1CCCC1	3.66µM*	·	·	5.17µM*	·
COc1ccc(Nc2nc(NCc3ccco3)nc(N3CCOCC3)n2)cc1	?	-7.7%	·	?	6.1%
Cc1ccc(OCc2ccc(C(=O)Nc3c(C)nn(Cc4c(F)c(F)c(F)c(F)c4F)c3C)o2)c([N+](=O)[O-])c1	18.4µM*	14.9%	5.0%	13µM*	·
O=C(CSC1=Nc2ccccc2N=C(c2ccc(F)cc2)C1)Nc1cccc(C(F)(F)F)c1	23.1µM*	14.4%	-5.3%	?	·
CN(C)C(=O)c1cccc(-c2cccc(-c3nc(C(=O)NCc4ccccc4)cc4c3[C@@H](CCO)N(S(=O)C(C)(C)C)C4)c2)c1 (stereo not given in full)	14.6µM*	·	·	18.4µM*	·
COc1ccc(CC(=O)Nc2nc3c(s2)CC(C(C)(C)C)CC3)cc1 (stereo not given)	?	-17.8%	0.0%	?	·
Cc1ccc(S(=O)(=O)Nc2ccc3cn[nH]c3c2)cc1	?	·	0.6%	-2.0%	-9.9%
Clc1cccc(-n2ncc3c(Nc4ccc5c(c4)OCCO5)ncnc32)c1	?	-20.3%	7.8%	?	·
Cc1ccc(-c2cnc3n2CCCCC3)cc1	25.9µM*	-9.0%	2.4%	?	3.5%
Cc1ccc(NC(=O)C(=O)NCC(c2cccnc2)N2CCOCC2)cc1C (stereo not given)	?	?	7.8%	-23.0%	·
O=C(N/N=C/c1cc([N+](=O)[O-])ccc1Cl)c1cnccn1	5.8µM*	0.2%	6.0%	3.26µM*	-12.6%
CCN1C(=O)c2ccccc2S(=O)c2ccc(C(=O)NCCN(CC(C)C)CC(C)C)cc21 (stereo not given)	23.1µM*	-2.4%	·	?	1.8%
COc1ccc(-c2cnc3c(c2)C(=O)N([C@H](C)CO)C[C@@H](C)[C@@H](CN(C)C(=O)NC2CCCC2)O3)cc1	-20.6%	·	·	-4.1%	·
CC(=O)Nc1cc(-c2ccncc2)cn2c(-c3ccccc3)cnc12	16.4µM*	·	·	18.4µM*	·
COc1ccc(-c2nnc(Nc3ccc(OC)c(C(N)=O)c3)c3ccccc23)cc1	16.4µM*	3.2%	0.4%[12.3 µM]	?	·
CCOc1ccc2nc(NC(=O)NC3CCCCC3)sc2c1	20.6µM*	-8.5%	5.8%	?	2.1%
O=C(Nc1nc2ccc(F)cc2s1)c1cccc(S(=O)(=O)N2CCc3ccccc32)c1	?	-17.0%	0.0%	-24.6%	8.7%
Cc1ccccc1Nc1c([N+](=O)[O-])cncc1[N+](=O)[O-]	14.6µM*	8.5%	5.0%	?	-0.6%
COc1ccccc1OCCCCCCN1CCOCC1	-3.4%	-0.4%	·	-11.5%	13.1%
Cc1ccc(OCc2ccc(C(=O)NN)o2)c([N+](=O)[O-])c1	-1.3%	-13.2%	9.6%	-3.4%	3.0%
SMILES	DT40 TDP1 no CPT	miR-21 reporter	TDP1 inh	TDP1 cell CPT	uPA surface inh
CN(C)C(=O)CNc1ccn2nc(-c3cccc(Cl)c3)cc2n1	18.4µM*	·	·	23.1µM*	·
COc1ccc(NC(=O)C2(C)Cc3c(-c4ccc(N(C)C)cc4)ccnc3O2)cn1 (stereo not given)	9.2µM*	·	·	23.1µM*	·
O=C(/C=C/c1ccccc1)NC(=S)Nc1cccnc1	-9.5%	-9.1%	-1.0%	-6.2%	-5.8%
CCOC(=O)c1ccc(N2CCN(C(C)=O)CC2)c(NC(=O)c2cccnc2)c1	8.8%	-1.3%	5.1%	-4.1%	-0.7%
COc1ccccc1NS(=O)(=O)c1cccc(NC(=O)NCCCl)c1	?	1.2%	-1.2%	20.6µM*	-2.7%
CCc1ccc(/C=C(\Cl)c2nc3cc(Cl)ccc3c(=O)[nH]2)cc1	?	-0.4%	0.0%	?	4.8%
Cc1cc(NC(=O)c2sccc2C)n(-c2nc3ccccc3[nH]2)n1	16.4µM*	14.3%	8.4%	?	-4.3%
Clc1cccc(-c2nn3c(COc4ccccc4)nnc3s2)c1	·	0.3%	-2.1%	·	·
Cc1nc(N2CCN(c3ccccn3)CC2)c2c(C)c(C(=O)Nc3ccccc3F)sc2n1	16.4µM*	-0.7%	3.5%	?	-1.4%
O=C(Nc1nccs1)c1ccc2ccccc2n1	-17.5%	-26.2%	·	-9.9%	-10.4%
COc1cccc(COC(=O)CCNC(=O)c2ccc(Cl)cc2)c1OC	28.4%	·	3.5%	-8.1%	5.2%
Cc1nc(SCC(=O)N(C)C2CCS(=O)(=O)C2)c2ccccc2n1 (stereo not given)	7.2%	·	0.2%	-5.5%	?
COCCn1c(SCC(=O)NC(=O)Cc2ccccc2)nc2ccccc2c1=O	-2.1%	·	1.4%[56.1 µM]	2.3%	4.6%
O=C(CN1CCN(C(c2ccccc2)c2ccccc2)CC1)N1CCN(c2ccccc2)CC1	18.4µM*	0.8%	7.7%	?	11.1%
COCCOC(=O)C1=C(C)NC(C)=C(C(=O)OC(C)C)[C@@H]1c1cccc([N+](=O)[O-])c1	?	·	6.0%	?	·
COc1ccccc1Nc1nc2ccc(C)cc2n2cnnc12	18.4µM*	-26.2%	·	?	-8.9%
CC(C)CNC(=O)N1[C@H](c2cccs2)[C@@H](C)C(=O)[C@@H](C)[C@@H]1c1cccs1	?	-5.2%	5.7%	18.4µM*	·
O=S(=O)(NCCN1CCOCC1)c1cc(Cl)ccc1Cl	-19.2%	-0.9%	5.5%	-19.1%	-1.6%
C/C(=N\NC(=O)c1cc(O)ccc1O)c1cccc(NC(=O)c2ccc(Cl)cc2)c1	18.4µM*	-26.2%	-17.4%	?	-10.8%
Cc1nnc(SCc2nc3scc(-c4ccccc4)c3c(=O)[nH]2)s1	-19.4%	-2.9%	0.0%	-15.7%	-9.5%
CCCn1c(=NC(=O)CCS(=O)(=O)c2ccccc2)sc2cc(S(N)(=O)=O)ccc21	20.6µM*	·	-7.0%	20.6µM*	1.6%
COc1ccc(-c2noc(CN3CCCC(OCc4ccccn4)C3)n2)cc1 (stereo not given)	?	-3.0%	3.6%	16.4µM*	8.2%
